Legend:
Assay in all cases: log2 ratio of Biotin-Ahx-Ub-VS probe labelling (fragment/DMSO); higher = less target engagement (more negative = stronger competition), active = hit call of the paper (q ≤ 0.05, log2 ratio ≤ -1)
Settings in all cases: compound concentration: 200 uM; treatment time: 3 h
USP42 = target: T1, USP42 (UniProt Q9H9J4)
T1 sequence (whole entry): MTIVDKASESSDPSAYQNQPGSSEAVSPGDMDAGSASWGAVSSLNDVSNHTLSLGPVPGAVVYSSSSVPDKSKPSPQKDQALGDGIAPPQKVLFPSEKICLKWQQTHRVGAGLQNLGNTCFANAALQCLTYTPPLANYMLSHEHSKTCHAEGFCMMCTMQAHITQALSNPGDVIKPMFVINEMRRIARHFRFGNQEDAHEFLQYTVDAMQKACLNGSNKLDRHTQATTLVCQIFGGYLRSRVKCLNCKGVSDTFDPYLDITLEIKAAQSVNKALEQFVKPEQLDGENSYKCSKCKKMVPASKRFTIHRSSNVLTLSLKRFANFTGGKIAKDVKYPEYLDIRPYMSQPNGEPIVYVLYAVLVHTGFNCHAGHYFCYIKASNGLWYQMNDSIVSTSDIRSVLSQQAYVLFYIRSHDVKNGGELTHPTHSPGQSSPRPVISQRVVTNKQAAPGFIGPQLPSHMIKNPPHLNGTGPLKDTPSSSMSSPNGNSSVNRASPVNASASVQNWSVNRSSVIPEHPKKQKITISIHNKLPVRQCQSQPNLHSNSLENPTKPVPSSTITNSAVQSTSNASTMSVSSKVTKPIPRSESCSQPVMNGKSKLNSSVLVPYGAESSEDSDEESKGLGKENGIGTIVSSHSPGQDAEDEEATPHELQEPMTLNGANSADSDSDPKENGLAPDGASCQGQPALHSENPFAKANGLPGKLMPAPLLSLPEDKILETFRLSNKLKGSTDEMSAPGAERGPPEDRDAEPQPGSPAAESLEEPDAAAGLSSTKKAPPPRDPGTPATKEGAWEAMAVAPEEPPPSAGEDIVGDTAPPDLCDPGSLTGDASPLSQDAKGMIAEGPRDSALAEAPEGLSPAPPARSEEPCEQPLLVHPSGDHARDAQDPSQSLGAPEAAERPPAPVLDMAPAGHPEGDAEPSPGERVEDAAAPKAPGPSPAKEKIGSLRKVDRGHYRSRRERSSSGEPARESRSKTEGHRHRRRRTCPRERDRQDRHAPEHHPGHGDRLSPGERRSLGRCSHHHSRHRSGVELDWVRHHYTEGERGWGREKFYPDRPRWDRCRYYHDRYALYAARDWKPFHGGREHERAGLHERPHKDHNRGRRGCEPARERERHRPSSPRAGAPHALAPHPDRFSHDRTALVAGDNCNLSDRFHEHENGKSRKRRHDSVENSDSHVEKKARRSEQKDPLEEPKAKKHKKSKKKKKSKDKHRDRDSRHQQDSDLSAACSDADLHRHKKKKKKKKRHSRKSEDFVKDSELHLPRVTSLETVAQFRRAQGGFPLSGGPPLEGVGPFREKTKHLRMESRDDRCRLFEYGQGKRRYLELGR
Summary of the method: (§1)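 Values give the average log2 ratio of fragment to vehicle, assessed by unpaired t-test on global-median-normalised Spectronaut label-free quantities. Proteins needed ≥2 unique peptides. HEK293T lysate (495 µg per sample) was treated in triplicate with fragment at 200 µM or vehicle for 3 h and then with Biotin-Ahx-Ub-VS at 0.5 µM final for 1 h. Labelled DUBs were NeutrAvidin-enriched, digested and run by diaPASEF LC-MS/MS.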

USP46 = USP46 (UniProt P62068)
Summary of the method: as §1

USP47 = target: T2, USP47 (UniProt Q96K76)
T2 sequence (whole entry): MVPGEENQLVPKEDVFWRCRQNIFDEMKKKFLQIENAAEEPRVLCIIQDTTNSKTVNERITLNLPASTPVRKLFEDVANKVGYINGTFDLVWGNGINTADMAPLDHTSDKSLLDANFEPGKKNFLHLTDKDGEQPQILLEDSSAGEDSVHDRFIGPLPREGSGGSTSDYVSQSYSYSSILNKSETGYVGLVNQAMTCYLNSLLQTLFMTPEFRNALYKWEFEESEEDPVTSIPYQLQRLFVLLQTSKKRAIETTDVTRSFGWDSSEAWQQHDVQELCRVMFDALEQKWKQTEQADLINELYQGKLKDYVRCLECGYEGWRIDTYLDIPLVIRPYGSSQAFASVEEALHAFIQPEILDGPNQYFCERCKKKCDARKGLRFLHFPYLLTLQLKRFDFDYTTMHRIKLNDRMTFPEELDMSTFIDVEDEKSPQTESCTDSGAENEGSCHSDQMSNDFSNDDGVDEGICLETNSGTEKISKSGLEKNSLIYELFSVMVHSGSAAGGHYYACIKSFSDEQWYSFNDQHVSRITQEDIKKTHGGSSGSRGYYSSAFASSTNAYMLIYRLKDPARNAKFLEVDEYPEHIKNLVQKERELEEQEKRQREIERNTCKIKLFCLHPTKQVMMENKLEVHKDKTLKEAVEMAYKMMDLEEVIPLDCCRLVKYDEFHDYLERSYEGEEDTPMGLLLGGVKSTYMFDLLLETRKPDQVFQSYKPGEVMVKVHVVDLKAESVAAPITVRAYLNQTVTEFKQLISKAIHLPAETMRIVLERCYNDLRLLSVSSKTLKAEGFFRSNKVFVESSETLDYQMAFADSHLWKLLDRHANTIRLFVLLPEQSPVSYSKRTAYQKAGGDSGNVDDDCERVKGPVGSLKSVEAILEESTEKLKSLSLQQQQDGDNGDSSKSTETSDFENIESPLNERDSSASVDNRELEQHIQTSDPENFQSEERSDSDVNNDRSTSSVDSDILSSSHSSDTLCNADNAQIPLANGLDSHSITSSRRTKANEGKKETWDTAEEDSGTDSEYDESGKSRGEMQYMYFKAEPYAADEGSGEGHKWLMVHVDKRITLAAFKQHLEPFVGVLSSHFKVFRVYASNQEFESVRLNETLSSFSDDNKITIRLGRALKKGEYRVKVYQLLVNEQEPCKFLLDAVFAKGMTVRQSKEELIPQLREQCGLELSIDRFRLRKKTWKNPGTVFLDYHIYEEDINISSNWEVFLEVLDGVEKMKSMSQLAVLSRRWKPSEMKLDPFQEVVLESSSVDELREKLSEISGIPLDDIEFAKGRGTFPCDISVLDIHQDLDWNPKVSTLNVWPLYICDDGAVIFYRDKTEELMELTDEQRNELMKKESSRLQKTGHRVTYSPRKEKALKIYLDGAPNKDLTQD
Summary of the method: as §1

USP48 = target: T3, USP48 (UniProt Q86UV5)
T3 sequence (whole entry): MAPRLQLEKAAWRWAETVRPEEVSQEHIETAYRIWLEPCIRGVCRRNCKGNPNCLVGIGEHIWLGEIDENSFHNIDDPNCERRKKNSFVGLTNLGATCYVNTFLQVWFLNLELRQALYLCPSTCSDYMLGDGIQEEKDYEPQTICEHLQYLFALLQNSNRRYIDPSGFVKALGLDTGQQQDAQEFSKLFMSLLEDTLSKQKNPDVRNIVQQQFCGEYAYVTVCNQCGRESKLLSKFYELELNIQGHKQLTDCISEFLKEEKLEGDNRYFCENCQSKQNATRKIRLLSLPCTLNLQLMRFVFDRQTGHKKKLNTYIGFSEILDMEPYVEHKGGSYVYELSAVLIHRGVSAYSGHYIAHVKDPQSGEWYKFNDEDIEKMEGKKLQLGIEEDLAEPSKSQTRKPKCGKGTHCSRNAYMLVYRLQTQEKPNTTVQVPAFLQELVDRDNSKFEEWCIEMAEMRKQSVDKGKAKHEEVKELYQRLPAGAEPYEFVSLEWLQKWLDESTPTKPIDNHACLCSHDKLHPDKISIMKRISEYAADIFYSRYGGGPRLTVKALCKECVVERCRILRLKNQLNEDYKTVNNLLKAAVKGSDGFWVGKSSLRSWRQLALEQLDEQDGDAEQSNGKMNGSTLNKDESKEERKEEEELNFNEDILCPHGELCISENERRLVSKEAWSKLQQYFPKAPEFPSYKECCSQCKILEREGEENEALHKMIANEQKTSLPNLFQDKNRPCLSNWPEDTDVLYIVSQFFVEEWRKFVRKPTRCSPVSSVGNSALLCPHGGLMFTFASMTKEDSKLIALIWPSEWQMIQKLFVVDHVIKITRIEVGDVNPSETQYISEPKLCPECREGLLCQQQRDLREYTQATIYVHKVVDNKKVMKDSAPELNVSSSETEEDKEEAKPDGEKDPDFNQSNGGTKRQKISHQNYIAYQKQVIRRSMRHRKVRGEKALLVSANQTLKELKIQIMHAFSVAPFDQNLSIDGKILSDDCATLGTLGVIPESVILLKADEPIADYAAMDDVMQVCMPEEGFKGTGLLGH
Summary of the method: as §1

USP5 = target: T4, USP5 (UniProt P45974)
T4 sequence (whole entry): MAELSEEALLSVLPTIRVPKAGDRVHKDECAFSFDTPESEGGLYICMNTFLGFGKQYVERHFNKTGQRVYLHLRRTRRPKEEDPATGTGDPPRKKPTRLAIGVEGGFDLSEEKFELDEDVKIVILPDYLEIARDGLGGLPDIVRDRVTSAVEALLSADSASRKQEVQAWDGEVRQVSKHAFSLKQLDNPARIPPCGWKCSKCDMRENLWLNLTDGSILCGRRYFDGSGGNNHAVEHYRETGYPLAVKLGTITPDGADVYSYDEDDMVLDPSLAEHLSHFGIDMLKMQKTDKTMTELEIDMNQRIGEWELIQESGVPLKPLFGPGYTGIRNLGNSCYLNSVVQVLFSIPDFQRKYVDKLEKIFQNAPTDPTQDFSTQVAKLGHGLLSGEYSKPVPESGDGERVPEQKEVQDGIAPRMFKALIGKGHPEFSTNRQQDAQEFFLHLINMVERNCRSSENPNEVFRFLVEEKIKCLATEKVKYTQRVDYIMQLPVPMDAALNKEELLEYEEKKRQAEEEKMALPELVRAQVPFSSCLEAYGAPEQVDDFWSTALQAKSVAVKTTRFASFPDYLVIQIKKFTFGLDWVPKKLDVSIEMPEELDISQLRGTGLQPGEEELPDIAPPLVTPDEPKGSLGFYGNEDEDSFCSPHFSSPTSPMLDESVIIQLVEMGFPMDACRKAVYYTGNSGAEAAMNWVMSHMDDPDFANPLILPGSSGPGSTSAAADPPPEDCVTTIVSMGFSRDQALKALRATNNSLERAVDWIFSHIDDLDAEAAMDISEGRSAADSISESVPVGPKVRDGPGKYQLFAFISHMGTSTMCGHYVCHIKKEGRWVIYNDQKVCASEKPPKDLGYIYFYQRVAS
Summary of the method: as §1

USP54 = USP54 (UniProt Q70EL1)
Summary of the method: as §1

USP7 = USP7 (UniProt Q93009)
Summary of the method: as §1

USP8 = target: T5, USP8 (UniProt P40818)
T5 sequence (whole entry): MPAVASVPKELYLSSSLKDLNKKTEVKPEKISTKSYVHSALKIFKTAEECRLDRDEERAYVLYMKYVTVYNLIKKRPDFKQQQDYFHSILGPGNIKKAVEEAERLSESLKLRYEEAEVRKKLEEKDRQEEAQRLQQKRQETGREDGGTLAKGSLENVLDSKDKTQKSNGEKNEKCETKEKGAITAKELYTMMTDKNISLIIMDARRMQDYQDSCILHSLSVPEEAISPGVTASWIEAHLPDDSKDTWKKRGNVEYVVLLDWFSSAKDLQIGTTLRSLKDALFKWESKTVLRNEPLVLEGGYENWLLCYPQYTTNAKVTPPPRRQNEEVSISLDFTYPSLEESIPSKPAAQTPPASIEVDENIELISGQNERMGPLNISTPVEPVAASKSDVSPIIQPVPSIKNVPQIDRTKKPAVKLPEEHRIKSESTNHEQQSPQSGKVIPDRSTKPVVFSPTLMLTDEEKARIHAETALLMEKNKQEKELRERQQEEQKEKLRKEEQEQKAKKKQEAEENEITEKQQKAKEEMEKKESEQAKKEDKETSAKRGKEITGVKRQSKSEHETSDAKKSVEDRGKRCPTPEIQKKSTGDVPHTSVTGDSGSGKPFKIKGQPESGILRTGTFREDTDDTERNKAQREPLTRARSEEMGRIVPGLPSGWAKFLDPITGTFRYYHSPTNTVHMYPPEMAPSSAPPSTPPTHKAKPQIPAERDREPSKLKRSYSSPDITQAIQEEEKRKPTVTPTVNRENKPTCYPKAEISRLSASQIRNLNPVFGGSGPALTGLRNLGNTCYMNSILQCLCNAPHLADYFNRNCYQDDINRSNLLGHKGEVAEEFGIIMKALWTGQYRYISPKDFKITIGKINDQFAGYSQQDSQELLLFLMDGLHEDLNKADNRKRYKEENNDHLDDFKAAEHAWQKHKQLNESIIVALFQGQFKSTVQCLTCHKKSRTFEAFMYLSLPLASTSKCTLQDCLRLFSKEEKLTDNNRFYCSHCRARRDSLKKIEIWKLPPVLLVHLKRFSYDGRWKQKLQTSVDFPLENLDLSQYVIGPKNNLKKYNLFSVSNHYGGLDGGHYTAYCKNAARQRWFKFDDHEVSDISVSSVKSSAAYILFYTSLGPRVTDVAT
Summary of the method: as §1

USP9X = USP9X (UniProt Q93008)
Summary of the method: as §1

UniProt O00487 = target: UniProt O00487
Summary of the method: as §1

Measured: log2 ratio of Biotin-Ahx-Ub-VS probe labelling

USP46, sequence (P62068 whole entry): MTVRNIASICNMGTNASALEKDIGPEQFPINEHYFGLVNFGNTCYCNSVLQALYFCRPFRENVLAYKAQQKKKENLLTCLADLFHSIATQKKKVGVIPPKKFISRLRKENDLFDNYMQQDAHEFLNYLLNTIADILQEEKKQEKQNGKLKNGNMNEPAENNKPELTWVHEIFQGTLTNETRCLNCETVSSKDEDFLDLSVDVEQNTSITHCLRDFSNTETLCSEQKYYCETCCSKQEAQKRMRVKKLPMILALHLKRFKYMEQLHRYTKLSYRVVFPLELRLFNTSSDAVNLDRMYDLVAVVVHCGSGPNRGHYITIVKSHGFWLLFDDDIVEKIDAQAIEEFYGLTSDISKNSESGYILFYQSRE
USP9X, sequence (Q93008 whole entry): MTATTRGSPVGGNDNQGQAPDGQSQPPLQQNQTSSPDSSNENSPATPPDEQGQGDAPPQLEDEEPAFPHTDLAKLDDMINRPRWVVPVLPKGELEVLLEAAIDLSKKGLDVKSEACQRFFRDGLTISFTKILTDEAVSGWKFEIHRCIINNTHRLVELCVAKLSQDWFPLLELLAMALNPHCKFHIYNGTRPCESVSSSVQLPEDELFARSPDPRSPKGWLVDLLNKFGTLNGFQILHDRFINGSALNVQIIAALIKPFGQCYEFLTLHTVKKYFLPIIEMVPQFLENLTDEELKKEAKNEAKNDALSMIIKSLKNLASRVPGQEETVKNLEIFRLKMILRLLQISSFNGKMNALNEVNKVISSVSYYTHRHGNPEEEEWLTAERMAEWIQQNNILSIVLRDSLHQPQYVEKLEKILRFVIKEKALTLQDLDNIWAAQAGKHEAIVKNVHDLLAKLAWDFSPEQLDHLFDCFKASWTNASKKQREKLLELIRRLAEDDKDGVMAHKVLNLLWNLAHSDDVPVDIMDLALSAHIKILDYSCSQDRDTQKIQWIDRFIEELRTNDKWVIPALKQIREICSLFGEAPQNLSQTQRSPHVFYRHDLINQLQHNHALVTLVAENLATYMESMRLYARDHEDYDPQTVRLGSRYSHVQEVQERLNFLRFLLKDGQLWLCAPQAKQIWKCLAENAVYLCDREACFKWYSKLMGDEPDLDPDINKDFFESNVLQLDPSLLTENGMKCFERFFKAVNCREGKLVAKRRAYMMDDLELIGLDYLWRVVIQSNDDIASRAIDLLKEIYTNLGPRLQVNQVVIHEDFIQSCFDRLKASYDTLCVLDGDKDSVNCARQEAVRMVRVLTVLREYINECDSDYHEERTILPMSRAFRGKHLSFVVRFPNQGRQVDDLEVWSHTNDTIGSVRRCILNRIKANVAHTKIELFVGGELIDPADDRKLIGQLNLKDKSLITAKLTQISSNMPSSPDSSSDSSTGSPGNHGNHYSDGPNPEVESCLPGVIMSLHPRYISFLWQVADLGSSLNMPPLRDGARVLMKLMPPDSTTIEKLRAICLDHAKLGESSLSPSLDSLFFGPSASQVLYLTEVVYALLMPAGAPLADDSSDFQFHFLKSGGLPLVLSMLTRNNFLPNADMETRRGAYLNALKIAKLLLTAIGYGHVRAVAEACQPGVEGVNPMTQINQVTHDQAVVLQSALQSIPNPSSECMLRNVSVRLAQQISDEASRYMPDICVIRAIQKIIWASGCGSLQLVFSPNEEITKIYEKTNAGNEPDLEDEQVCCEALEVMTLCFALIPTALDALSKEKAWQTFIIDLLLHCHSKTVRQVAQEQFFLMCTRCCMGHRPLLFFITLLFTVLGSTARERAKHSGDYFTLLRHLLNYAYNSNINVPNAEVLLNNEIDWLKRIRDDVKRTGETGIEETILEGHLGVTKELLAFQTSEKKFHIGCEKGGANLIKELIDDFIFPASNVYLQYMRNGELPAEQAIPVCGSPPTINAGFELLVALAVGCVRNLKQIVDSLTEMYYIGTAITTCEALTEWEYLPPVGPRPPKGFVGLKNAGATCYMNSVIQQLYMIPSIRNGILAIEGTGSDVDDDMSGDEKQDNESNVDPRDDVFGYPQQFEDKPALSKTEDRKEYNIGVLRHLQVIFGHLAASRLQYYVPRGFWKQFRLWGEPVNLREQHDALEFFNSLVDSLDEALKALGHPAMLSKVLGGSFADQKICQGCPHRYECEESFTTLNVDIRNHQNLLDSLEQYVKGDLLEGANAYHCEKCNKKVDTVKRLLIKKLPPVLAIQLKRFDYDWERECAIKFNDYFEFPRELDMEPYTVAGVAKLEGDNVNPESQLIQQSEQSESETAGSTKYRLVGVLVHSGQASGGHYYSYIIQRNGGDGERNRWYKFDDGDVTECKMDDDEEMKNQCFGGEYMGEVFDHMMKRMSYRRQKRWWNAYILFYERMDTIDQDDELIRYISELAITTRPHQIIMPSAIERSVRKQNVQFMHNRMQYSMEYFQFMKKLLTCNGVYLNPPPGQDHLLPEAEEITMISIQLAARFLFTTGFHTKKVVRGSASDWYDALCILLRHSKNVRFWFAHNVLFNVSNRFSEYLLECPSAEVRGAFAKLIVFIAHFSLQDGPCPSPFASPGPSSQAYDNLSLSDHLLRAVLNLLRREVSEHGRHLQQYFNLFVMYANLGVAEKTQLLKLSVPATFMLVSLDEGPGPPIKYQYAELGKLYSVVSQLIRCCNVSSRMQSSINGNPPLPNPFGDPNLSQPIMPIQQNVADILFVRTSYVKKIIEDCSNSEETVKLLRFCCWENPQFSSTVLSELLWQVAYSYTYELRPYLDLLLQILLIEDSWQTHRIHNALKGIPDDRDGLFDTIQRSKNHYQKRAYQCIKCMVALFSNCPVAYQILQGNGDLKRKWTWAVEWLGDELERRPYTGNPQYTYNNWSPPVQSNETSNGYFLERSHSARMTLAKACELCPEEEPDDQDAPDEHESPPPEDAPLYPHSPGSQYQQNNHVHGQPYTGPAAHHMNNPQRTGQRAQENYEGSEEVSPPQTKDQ
UniProt O00487, sequence (O00487 whole entry): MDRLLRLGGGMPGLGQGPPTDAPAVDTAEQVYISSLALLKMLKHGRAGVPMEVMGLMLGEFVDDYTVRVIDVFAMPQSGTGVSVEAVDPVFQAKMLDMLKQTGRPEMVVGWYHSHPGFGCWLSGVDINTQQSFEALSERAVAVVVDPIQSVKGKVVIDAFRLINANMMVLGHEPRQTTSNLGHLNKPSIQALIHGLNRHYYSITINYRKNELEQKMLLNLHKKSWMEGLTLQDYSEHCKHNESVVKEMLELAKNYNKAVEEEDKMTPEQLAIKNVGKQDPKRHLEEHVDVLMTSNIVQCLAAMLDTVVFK
USP54, sequence (Q70EL1 whole entry): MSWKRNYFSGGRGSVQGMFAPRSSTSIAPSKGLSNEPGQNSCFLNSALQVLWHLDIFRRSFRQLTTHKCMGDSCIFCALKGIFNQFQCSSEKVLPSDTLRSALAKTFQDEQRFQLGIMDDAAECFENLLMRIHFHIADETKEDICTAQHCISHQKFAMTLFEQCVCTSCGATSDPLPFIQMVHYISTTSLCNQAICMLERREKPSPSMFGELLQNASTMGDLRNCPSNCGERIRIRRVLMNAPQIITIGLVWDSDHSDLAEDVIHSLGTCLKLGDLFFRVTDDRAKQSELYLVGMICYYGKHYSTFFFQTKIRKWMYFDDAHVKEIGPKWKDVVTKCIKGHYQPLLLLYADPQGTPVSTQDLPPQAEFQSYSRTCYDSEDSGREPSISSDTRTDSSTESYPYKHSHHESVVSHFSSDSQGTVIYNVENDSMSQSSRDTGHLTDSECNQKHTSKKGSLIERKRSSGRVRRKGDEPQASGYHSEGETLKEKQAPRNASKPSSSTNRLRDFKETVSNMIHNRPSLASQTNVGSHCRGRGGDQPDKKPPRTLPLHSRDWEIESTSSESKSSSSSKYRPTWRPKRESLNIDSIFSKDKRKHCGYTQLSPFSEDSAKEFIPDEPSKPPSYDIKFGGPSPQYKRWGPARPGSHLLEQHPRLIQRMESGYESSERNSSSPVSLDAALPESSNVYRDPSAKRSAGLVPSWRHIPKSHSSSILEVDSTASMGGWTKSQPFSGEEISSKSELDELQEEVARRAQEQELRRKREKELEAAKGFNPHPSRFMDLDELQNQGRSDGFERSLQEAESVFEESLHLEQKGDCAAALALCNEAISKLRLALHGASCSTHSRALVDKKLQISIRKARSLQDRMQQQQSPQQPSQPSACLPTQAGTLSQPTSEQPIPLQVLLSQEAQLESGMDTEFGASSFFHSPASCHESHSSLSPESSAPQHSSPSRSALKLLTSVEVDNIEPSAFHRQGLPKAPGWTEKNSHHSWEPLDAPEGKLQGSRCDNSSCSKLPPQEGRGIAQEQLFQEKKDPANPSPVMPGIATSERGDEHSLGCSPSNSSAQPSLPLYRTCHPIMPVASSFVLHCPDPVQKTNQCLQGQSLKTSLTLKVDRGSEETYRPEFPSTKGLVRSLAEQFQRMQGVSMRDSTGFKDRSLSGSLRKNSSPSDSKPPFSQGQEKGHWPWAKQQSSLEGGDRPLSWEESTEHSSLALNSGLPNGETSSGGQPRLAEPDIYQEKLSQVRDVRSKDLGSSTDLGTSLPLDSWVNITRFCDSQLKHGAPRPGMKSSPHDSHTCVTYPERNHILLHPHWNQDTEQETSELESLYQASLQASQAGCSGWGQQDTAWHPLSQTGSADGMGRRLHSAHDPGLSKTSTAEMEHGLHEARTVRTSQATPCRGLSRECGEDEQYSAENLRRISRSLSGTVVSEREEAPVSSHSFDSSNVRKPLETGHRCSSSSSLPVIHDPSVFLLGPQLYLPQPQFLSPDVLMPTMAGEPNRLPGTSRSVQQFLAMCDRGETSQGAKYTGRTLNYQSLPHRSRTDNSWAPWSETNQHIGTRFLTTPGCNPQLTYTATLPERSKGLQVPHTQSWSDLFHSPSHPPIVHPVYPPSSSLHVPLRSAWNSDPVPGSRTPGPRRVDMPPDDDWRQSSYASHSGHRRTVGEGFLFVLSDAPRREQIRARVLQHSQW

O=C(CCl)NCc1ccc(N2CCOCC2)nc1
inactive: USP42 -0.0847 | USP46 0.0882 | USP47 -0.466 | USP48 -0.188 | USP5 -0.217 | USP54 0.658 | USP7 -0.147 | USP8 -0.289 | USP9X -0.26 | UniProt O00487 -0.226

CC(NC(=O)CCl)c1ccc2[nH]ncc2c1 (stereo not given)
inactive: USP42 0.605 | USP46 -0.239 | USP47 0.0542 | USP48 -0.411 | USP5 -0.557 | USP54 0.532 | USP7 -0.578 | USP8 -0.403 | USP9X -0.429 | UniProt O00487 -0.121

Cl.O=C(CN1CCN(C(=O)CCl)CC1)Nc1ccc(F)cc1
inactive: USP42 0.733 | USP46 0.0462 | USP47 -0.158 | USP48 -0.321 | USP5 0.365 | USP54 0.194 | USP7 -0.291 | USP8 0.234 | USP9X 0.0748 | UniProt O00487 -0.0621

From the supplement of paper PMC11732987, “Enantioselective OTUD7B fragment discovery through chemoproteomics screening and high-throughput optimisation” (Communications Chemistry, 2025)
